From ChEMBL document CHEMBL3988442, “University of Dundee, Small-Polar-MMV Screening Library” (2021) come the findings set out here.

Holding throughout (parameters): scale not given: direction of the effect not stated beside the values
Assay [1] addresses Protein translocase subunit SecA (Escherichia coli (strain K12)) (UniProt P10408). Nature of the assay: Assay to Identify E. coli SecA ATPase Inhibitors. It counts as functional. The following applies: 30 µM.
The target of assay [2] is T1, Ubiquitin-activating enzyme e1, putative (Leishmania donovani (strain BPK282A1)) (UniProt E9BSI1).
T1 sequence (whole entry): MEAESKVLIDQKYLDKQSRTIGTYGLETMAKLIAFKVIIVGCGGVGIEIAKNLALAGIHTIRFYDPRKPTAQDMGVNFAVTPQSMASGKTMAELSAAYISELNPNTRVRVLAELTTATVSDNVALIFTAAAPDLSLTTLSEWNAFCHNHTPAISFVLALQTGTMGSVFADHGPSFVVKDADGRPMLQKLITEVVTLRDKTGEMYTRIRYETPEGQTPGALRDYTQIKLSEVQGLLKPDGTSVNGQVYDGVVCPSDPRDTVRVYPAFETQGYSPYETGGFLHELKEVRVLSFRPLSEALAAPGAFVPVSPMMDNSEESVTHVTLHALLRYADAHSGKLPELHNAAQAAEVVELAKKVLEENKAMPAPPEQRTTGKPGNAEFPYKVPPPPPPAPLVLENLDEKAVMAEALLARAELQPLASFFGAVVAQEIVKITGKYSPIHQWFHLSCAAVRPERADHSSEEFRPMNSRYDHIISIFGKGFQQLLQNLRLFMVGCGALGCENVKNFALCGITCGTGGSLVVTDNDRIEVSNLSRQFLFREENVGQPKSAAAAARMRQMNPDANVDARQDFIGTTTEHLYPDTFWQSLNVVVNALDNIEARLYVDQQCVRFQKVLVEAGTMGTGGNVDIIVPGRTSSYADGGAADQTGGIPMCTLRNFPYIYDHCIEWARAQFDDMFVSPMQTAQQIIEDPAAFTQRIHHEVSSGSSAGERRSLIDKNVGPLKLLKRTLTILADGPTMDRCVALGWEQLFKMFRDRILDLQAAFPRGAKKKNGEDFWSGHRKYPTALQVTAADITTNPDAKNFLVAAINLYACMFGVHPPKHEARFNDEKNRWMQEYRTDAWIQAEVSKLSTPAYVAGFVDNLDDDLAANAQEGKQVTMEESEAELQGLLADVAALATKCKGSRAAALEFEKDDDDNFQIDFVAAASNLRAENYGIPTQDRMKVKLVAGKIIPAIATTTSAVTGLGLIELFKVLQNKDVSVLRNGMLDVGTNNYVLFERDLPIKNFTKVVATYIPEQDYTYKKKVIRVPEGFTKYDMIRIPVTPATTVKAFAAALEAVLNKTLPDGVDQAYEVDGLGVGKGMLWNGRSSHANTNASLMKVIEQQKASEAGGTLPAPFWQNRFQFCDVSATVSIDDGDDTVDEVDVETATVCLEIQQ
In words: Leishmania donovani Ubiquitin Activating Enzyme (LdE1). It counts as functional. The following applies: 30 µM.

The target in assay [3] is AMP-activated protein kinase, AMPK (Homo sapiens) (UniProt P54646+O43741+P54619+Q9UGJ0+Q9Y478+Q13131+Q9UGI9). In words: AMP-dependent Kinase enzyme assay. An in vitro enzyme assay that detects ADP turnover that is directly proportional to AMPK activity. This uses naive AMPK that is activated during the assay with MK-8722. The following applies: 30 µM. It counts as functional.

The target in assay [4] is Sialic acid-binding Ig-like lectin 9 (Homo sapiens) (UniProt Q9Y336). In words: Hs-Siglec9 ALPHAscreen SOP 20170721. The following applies: 10 µM. A general note: Alpha assays give light when donor and acceptor beads are brought close together.
Chain of Sialic acid-binding Ig-like lectin 9 (Homo sapiens) (Q9Y336 whole entry): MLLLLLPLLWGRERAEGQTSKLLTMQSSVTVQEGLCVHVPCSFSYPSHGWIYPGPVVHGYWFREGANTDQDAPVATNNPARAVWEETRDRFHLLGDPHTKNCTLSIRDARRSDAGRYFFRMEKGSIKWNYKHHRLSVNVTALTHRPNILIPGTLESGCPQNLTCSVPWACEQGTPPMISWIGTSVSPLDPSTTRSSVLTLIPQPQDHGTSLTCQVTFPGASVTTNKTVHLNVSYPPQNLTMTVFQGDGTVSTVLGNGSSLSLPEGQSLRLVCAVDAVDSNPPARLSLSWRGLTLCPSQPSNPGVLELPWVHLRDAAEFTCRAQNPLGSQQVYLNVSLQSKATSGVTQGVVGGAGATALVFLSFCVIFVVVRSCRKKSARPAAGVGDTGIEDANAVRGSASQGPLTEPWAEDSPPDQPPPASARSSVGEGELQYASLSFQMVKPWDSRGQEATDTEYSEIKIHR
A further assay has as its system Trypanosoma cruzi. Nature of the assay: Trypanosoma cruzi phosphomannomutase and mannose-1-phosphate guanylyltransferase assay. Format: functional. The following applies: 10 µM.
Assay [5] has as its target T2, Arginase-2, mitochondrial (Homo sapiens) (UniProt P78540).
T2 sequence (whole entry): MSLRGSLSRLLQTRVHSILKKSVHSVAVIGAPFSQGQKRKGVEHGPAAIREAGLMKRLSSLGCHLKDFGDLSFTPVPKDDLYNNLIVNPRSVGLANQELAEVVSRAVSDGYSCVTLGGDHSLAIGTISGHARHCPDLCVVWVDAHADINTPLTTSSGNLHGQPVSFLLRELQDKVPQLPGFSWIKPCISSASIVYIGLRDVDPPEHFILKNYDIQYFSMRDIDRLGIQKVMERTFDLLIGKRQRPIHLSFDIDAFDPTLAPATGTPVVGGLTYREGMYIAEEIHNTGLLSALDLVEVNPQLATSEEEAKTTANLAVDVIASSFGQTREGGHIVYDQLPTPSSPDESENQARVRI
Nature of the assay: in vitro enzyme assay to detect the production of urea directly proportional to the activity of Arginase II. Note: in the data most compounds retested in dose-response had high values. As to conditions: 33.3 µM. Format: functional.

For assay [6], the target named is T3, Proteasome subunit beta (Trypanosoma cruzi) (UniProt O96673).
T3 sequence (whole entry): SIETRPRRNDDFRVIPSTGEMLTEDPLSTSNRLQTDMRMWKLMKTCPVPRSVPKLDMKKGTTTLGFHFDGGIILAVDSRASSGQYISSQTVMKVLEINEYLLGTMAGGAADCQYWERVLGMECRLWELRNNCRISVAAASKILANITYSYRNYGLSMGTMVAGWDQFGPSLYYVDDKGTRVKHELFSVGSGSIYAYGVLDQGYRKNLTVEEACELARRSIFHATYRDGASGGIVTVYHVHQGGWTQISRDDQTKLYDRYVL
In words: Trypanosoma cruzi proteasome chymotrypsin-like activity (TcProtChymo) assay. Note: in the data most compounds retested in dose-response had high values. Format: functional. The following applies: 9.37 µM.

The species entered for the next assay is Homo sapiens. In words: To identify inhibition of the IFN signalling (Jak-Stat) pathway via expression of an eGFP reporter gene under the control of an IFN-stimulated response element (ISRE) containing MxA promoter. It counts as functional. The following applies: 30 µM. Background: Reporter assays use an easily measured gene product as a stand-in for the process of interest.

For assay [7], the target named is T4, Tyrosyl-tRNA synthetase, putative (Trypanosoma cruzi (strain CL Brener)) (UniProt Q4DSP6).
T4 sequence (whole entry): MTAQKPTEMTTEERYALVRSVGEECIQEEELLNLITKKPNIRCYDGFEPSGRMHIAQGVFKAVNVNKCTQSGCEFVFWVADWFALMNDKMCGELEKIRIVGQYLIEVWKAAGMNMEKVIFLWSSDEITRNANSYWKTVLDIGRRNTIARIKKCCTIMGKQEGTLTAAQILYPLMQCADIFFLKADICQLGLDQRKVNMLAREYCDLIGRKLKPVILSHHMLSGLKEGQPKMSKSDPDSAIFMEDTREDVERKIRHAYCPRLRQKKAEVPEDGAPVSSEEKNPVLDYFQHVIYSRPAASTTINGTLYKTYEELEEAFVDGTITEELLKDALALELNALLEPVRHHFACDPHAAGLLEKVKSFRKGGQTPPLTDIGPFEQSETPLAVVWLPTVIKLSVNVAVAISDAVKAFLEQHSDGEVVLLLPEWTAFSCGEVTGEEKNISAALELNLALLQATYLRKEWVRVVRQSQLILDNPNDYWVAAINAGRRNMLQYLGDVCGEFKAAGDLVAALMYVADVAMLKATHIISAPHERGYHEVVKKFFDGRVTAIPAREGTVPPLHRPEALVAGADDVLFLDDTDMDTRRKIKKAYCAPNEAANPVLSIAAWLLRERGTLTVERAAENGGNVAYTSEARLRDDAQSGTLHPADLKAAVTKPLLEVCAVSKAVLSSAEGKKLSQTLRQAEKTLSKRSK
Nature of the assay: Trypanosoma cruzi tyrosyl tRNA synthetase (TcYRS) _High Tyrosine SOP. Note: in the data most compounds retested in dose-response had high values. Format: functional. The following applies: 30 µM.

In assay [8] the target is T4, Tyrosyl-tRNA synthetase, putative (Trypanosoma cruzi (strain CL Brener)). In words: Trypanosoma cruzi tyrosyl tRNA synthetase (TcYRS) SOP. Format: functional. As to conditions: 30 µM.
Assay [9] has as its target Chromo domain-containing protein 1 (Saccharomyces cerevisiae (strain ATCC 204508 / S288c) (Baker's yeast)) (UniProt P32657). Nature of the assay: ScCHD-1 Enzyme Inhibition Assay. Note: in the data most compounds retested in dose-response had high values. It counts as functional. As to conditions: 30 µM.

SMILES strings stand for the structures. For some of these results: Results with a measured potency or affinity are listed apart.

Chain of Chromo domain-containing protein 1 (Saccharomyces cerevisiae (strain ATCC 204508 / S288c) (Baker's yeast)) (P32657 whole entry, the tested form may be a part): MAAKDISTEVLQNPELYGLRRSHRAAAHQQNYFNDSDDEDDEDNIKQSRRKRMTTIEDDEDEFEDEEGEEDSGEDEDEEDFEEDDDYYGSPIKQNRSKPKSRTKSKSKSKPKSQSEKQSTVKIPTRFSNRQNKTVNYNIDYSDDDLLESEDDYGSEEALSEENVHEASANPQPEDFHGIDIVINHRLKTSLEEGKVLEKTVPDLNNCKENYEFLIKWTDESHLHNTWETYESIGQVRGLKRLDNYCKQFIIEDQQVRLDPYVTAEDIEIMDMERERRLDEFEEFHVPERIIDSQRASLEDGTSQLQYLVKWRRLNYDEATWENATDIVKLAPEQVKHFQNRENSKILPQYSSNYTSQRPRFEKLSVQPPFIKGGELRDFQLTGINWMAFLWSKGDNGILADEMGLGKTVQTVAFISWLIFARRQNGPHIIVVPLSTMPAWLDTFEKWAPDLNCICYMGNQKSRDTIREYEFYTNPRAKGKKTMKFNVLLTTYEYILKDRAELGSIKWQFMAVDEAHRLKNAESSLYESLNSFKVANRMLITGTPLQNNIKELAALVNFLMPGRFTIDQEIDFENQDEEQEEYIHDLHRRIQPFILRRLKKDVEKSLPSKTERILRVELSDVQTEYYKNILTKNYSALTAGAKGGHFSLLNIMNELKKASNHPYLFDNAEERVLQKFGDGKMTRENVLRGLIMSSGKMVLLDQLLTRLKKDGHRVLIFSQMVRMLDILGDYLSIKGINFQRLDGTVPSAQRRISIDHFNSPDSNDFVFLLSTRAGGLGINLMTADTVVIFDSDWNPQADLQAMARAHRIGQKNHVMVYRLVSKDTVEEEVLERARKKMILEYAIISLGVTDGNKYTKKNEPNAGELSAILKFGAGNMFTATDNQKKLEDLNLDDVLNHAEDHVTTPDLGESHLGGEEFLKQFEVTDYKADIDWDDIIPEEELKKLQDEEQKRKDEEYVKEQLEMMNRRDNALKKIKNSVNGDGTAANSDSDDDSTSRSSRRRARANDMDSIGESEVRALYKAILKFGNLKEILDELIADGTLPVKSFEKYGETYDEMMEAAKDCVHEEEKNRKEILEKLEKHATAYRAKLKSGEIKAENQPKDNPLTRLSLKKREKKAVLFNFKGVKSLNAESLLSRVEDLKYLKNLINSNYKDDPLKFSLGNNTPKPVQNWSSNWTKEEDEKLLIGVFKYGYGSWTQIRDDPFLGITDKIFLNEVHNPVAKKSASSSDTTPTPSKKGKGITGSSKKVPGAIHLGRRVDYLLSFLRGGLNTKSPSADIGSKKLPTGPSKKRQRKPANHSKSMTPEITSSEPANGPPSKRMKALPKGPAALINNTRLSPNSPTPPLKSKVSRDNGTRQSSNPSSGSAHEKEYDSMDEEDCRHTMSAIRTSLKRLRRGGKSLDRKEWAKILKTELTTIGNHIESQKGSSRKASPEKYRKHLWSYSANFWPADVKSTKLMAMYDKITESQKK
Chain of Protein translocase subunit SecA (Escherichia coli (strain K12)) (P10408 whole entry): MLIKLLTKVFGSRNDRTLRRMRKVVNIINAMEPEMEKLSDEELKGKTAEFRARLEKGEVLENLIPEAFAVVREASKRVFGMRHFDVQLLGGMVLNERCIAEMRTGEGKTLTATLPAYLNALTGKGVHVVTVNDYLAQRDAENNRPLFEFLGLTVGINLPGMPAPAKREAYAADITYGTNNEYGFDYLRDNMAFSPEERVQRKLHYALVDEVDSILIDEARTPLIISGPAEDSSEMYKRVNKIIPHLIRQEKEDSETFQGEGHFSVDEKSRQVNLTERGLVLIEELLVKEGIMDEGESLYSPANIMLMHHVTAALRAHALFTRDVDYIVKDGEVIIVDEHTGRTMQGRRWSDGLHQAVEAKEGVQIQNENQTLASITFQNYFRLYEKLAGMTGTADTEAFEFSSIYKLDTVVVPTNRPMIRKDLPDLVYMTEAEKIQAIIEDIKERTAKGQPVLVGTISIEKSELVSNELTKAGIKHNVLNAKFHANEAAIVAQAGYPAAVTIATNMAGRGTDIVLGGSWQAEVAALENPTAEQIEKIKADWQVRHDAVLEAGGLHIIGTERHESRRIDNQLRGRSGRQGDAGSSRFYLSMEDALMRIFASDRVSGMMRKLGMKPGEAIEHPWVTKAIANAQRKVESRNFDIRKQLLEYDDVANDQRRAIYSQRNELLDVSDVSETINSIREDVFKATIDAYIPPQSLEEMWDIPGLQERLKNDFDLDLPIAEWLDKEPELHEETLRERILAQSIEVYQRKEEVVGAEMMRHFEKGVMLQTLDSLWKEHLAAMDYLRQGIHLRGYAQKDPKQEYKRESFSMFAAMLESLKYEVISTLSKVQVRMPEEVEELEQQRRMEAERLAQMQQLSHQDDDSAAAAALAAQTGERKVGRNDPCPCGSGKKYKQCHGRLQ

`CCC(=O)NCc1cc(Br)ccc1OC(F)F`: the Percent Effect in assay [1] was -4.17%; in [2], 8%; in assay [3] it was -2.35%; in [4], 7.52%; in the assay on Trypanosoma cruzi, 3.41%; in assay [5], 1.04%. Moreover, the Percent Effect in [6] was 13.6%; in the assay filed under Homo sapiens, -8.01%; in assay [7], 9.29%; in [8], 18.5%; in [9], -6.17%.

For `O=C(CC1CC1)N1CC[C@H]2[C@@H]1CCC(=O)N2c1cccnc1`, the Percent Effect in [1] was 3.01%; in [2] it was 10.8%; in assay [3], 7.09%; in [4], -6.56%; in the assay on Trypanosoma cruzi it was -4.79%; in assay [5] it was 4.14%. Moreover, the Percent Effect in [6] is 22.9%; in the assay listed under Homo sapiens it was 2.55%; in assay [7], 1.08%; in [8] it was 12.8%; in assay [9] it was -1.6%.

Turning to `CN(Cc1ccsc1)C(=O)CS(=O)(=O)Cc1ccc(Cl)c(Cl)c1`, the Percent Effect was -1.27% in [1]; -5.2% in [2]; 10.5% in assay [3]; -5.21% in assay [4]; 7.15% in the assay on Trypanosoma cruzi; 0.21% in assay [5]. The Percent Effect was 15.6% in assay [6]; 7.44% in the assay listed under Homo sapiens; -13.3% in assay [7]; 0% in [8]; -13.1% in [9].

In the case of `CC1(C)CC(N2Cc3nc(N)ncc3C2=O)CC(C)(C)N1`, the Percent Effect in assay [1] is 0.646%; in [2] it was 10.4%; in assay [3], -3.77%; in assay [4], 8.41%; with Trypanosoma cruzi it was 4.23%; in [5] it was -35.9%. Moreover, the Percent Effect in [6] was 10.7%; in the assay listed under Homo sapiens it was 11%; in [7] it was 6.45%; in assay [8] it was 21%; in assay [9] it was -5.13%.

For `Cc1cnn(CC2CCCN2C(=O)c2nccc3ccccc23)c1` (stereo unspecified), the Percent Effect in assay [1] was -3.25%; in assay [2] it was 13%; in assay [3] it was 4.54%; in assay [4] it was 3.78%; in the assay with Trypanosoma cruzi, -0.49%; in assay [5] it was -1.05%. For the same compound, the Percent Effect is 6.39% in assay [6]; 10.7% in the assay filed under Homo sapiens; 0% in assay [7]; 11.8% in assay [8]; -15.9% in assay [9].

Turning to `CCS(=O)(=O)CCN1CCCC1c1noc(C2CC2)n1` (stereo unspecified), the Percent Effect in assay [1] is -0.786%; in [2] it was 20.2%; in assay [3], -7.83%; in [4], -3.74%; in the assay with Trypanosoma cruzi, -4.44%; in assay [5] it was 0%. For the same compound, the Percent Effect in assay [6] is 6.63%; in the assay filed under Homo sapiens, 38.5%; in assay [7] it was -0.493%; in [8], -34.2%; in assay [9], -7.2%.

On to `O=C(NCc1nnc2ccccn12)N1CCc2sccc2C1`, for which the Percent Effect in assay [1] is -3.42%; in assay [2], -6.33%; in [3], 6.9%; in assay [4], 2.84%; in the assay on Trypanosoma cruzi, -1.33%; in assay [5], 1.94%. For the same compound, the Percent Effect was 7.89% in assay [6]; 11.1% in the assay listed under Homo sapiens; 2.08% in assay [7]; 7.59% in assay [8]; -7.88% in assay [9].

On to `Cc1cc(CN2CCN(C(=O)NCc3nc(C)cs3)CC2)on1`, for which the Percent Effect in assay [1] was -3.26%; in assay [2] it was 23.7%; in [3], -8.55%; in assay [4], -8.19%; with Trypanosoma cruzi, -4.95%; in [5] it was 0%. Besides, the Percent Effect was 12.9% in [6]; -12.4% in the assay filed under Homo sapiens; 5.42% in assay [7]; 13.6% in assay [8]; -3.29% in assay [9].

On to `O=C(NCCc1cccc(F)c1)NCC(O)c1cccc(F)c1` (stereo unspecified), for which the Percent Effect in assay [1] was -2.56%; in [2] it was 5.41%; in assay [3], 4.6%; in assay [4], 6.95%; in the assay with Trypanosoma cruzi, 1.04%; in [5] it was 1.6%. The Percent Effect in [6] was 7.93%; in the assay listed under Homo sapiens, 10.8%; in [7] it was 8.37%; in assay [8], 23.5%; in [9] it was -3.01%.

For the compound `CC(NC(N)=O)C(=O)N(C)CCCc1cc(-c2ccccc2)no1` (stereo unspecified), the Percent Effect in assay [1] is -3.18%; in assay [2] it was 2.7%; in [3] it was 7.96%; in assay [4], -4.86%; in the assay with Trypanosoma cruzi, -10.1%; in assay [5], -1.29%. Also, the Percent Effect worked out at 9.34% in [6]; 25% in the assay listed under Homo sapiens; 3.96% in assay [7]; 6.1% in assay [8]; 0.208% in assay [9].

Consider `Cc1cc(N2CCCN(C(=O)Cc3csc(C)n3)CC2)ccn1`, for which the Percent Effect was 0.872% in assay [1]; 5.41% in assay [2]; 0.202% in assay [3]; -1.96% in [4]; -2.7% in the assay with Trypanosoma cruzi; 4.76% in assay [5]. Further, the Percent Effect in [6] is 20.2%; in the assay filed under Homo sapiens it was 9.24%; in assay [7], 2.65%; in [8], 9.76%; in assay [9] it was -3.36%.
